Pf growth 48h = Primary qHTS for delayed death inhibitors of the malarial parasite plastid, 48 hour incubation | 5.9% of 310,000 active | Potency, µM (top dose mostly 28.7 µM), usual class: inhibitors | P. falciparum luciferase growth in erythrocytes, 48 h
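Here the parasites carry a stable luciferase gene and grow inside erythrocytes in Albumax-based RPMI medium with compound for one erythrocytic cycle. Activity is scored as loss of luminescent signal.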
Pf growth 96h = Primary qHTS for delayed death inhibitors of the malarial parasite plastid, 96 hour incubation | P. falciparum luciferase reporter growth, 96 h | Potency, µM (series often up to 28.7 µM), actives largely listed as inhibitors | 6.9% of 320,000 active
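Infected RBCs, 2% Hct / 0.05% parasitemia final; luciferase-reporter P. falciparum; cpd 96 h, 37 C, 5% CO2; luciferase detection reagent; luminescence.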
SARS PLP yeast = qHTS of Yeast-based Assay for SARS-CoV PLP. S. cerevisiae expressing SARS-CoV PLpro, growth rescue. Potency, µM (highest dose often 32.9 µM), hits mostly activators. 0.19% of 330,000 active. AID 485353, 2010; calls by dose curve; also: nearly all actives have a fitted effect of over 55% in size
NS1 inh = qHTS Assay for Inhibitors of Influenza NS1 Protein Function | Potency, µM (doses to about 46.1 µM) | 0.4% of 270,000 active | AID 2326, 2010; calls by dose curve; also: actives are rising curves; nearly all actives have a fitted effect of over 50% in size
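S. cerevisiae expressing influenza A NS1, grown in glucose, washed, then diluted 1:100 into pH 6.0 -URA galactose medium with 23 nl compound. Growth recovery read as OD600; NS1-free strain serves as control.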
Of the large screens only hits and unclear results are named; the others gave an inactive call. An excerpt weighted towards active compounds, which were near 10% of everything screened. Unless noted, calls follow the shape of the dose curve; as a rule, active = well fitted inhibition curve with a large enough effect; inconclusive = small, poorly fitted or top-dose-only effect, or another doubt; inactive = no such curve, though single readings can be large or run the other way.

Cc1ccc(S(=O)(=O)NC(C)C(=O)Nc2ccc3c(c2)OCO3)cc1 (configuration not stated)	Pf growth 48h inconclusive, NS1 inh inconclusive
COC(=O)c1ccc(COC(=O)c2cc3ccccc3oc2=O)cc1	Pf growth 96h inconclusive
COc1ccc(C#Cc2ccc3c(=O)c4ccccc4n(C)c3c2)cc1	Pf growth 96h 8.3µM
CCNC(=O)C1CC(=O)N(Cc2ccc(F)cc2)C(=Nc2ccc(OC)cc2)S1 (configuration not stated)	Pf growth 48h 7.4µM, Pf growth 96h inconclusive
COc1ccc(Cl)cc1NC(=O)CNC(c1ccccc1)c1ccccc1	Pf growth 48h inconclusive, Pf growth 96h 1.7µM
CCCC(=O)Nc1ccc2oc(-c3ccncc3)nc2c1	Pf growth 96h inconclusive
CCn1nc(C)c(CNC(=O)C2CCC(=O)N(CCc3ccc(OC)cc3)C2)c1C (configuration not stated)	NS1 inh inconclusive
OCCCNc1cc(-c2ccnc(Nc3cccc(Cl)c3)n2)ccn1	Pf growth 48h 0.74µM, Pf growth 96h 0.41µM
CCCOc1ccccc1N/C(=N/c1nc(C)cc(C)n1)NC(=O)Nc1ccc(Cl)cc1	Pf growth 48h 13µM
N#CC(C#N)=C(N)/C(C#N)=C/c1cc(O)c(O)c(O)c1	Pf growth 48h 12µM, Pf growth 96h 9.3µM (no result: SARS PLP yeast, NS1 inh)
COc1ccc(N2CCN(C(=O)CCC(=O)N3CC(C)Oc4ccc(C)cc43)CC2)cc1 (configuration not stated)	Pf growth 48h inconclusive
CCOC(=O)N1CCN(C(=O)c2ccc3c(c2)N=C(C)c2cc(Cl)ccc2S3)CC1	Pf growth 48h 9.28µM, Pf growth 96h inconclusive
COc1ccc(COc2cc(-c3cccc(OC)c3)nc3ccc(NC(C)=O)cc23)cc1	none
O=C(O)CCCN=Cc1c(O)c2ccccc2oc1=O	Pf growth 96h 10µM (no result: NS1 inh)
Cc1cc(C)n(CC(O)Cn2c3ccccc3c3ccccc32)n1 (configuration not stated)	Pf growth 48h 10µM (no result: Pf growth 96h)
COc1ccc(-c2nn(-c3ccccc3)cc2/C=C/C(=O)N2CCN(c3ccccn3)CC2)cc1	Pf growth 48h inconclusive, Pf growth 96h 10.4µM (no result: NS1 inh)
O=C(NCC(=O)N1CCOCC1)c1ccc(Br)o1	none (no result: NS1 inh)
Cc1ccc(S(=O)(=O)N2CCN(Cc3ccccc3C(F)(F)F)CC2)cc1	Pf growth 96h inconclusive
COc1cc2c(cc1OC)CN(Cc1cc(=O)oc3cc(C)c(Cl)cc13)CC2	Pf growth 48h 9.3µM, Pf growth 96h inconclusive
CN(C)C(=O)c1ccc(NC(=O)COc2cccc3c2OC(C)(C)C3)cc1	Pf growth 48h inconclusive (no result: NS1 inh)
CCOC(=O)C1=C(c2ccccc2)N2CCS(=O)(=O)N=C2S1	Pf growth 96h 10.4µM
CS(=O)(=O)N(CC(=O)Nc1ccccc1C(=O)N1CCOCC1)c1ccc(F)c(Cl)c1	none
COc1ccc(CCC(C)N2CCC(CO)(Cc3ccccc3)CC2)cc1 (configuration not stated)	none
CCCNC(=O)c1ccc2c(c1)ncn2-c1ccccc1OC	Pf growth 48h inconclusive
Cc1ccc(C(=O)Nc2ccccc2N2CCCCC2)cc1[N+](=O)[O-]	Pf growth 96h inconclusive (no result: NS1 inh)
CC(C)C(NS(=O)(=O)c1c(Cl)cccc1Cl)C(=O)OCC(=O)c1c[nH]c2ccccc12 (configuration not stated)	Pf growth 48h 4.1µM, Pf growth 96h 4.7µM
Nc1c(Cl)ncnc1N/N=C/c1ccnc2ccccc12	none
COc1ccc(Oc2c(-c3ccc(O)cc3O)n[nH]c2C)cc1	none
Cc1ccc(NS(=O)(=O)c2cccc3cccnc23)c(Cl)c1	none
COC(=O)c1c(C(=O)OC)c(-c2ccc(C(C)(C)C)cc2)n2c1CS(=O)C2 (configuration not stated)	Pf growth 48h 10.4µM, Pf growth 96h inconclusive (no result: NS1 inh)
Cc1nnsc1-c1c(C(=O)Oc2ccccc2)c(C)nn1-c1ccccc1	Pf growth 48h 9.3µM, Pf growth 96h 13µM
CCCn1cc(SCC(=O)Nc2ccc3c(c2)OCO3)c2ccccc21	Pf growth 48h inconclusive, Pf growth 96h 10µM
CCCC(C)C(=O)Nc1ncc(S(=O)(=O)c2ccc([N+](=O)[O-])cc2)s1 (configuration not stated)	Pf growth 48h 1.65µM, Pf growth 96h inconclusive, SARS PLP yeast inconclusive
COc1cc2c3c(c1)C1(C(=O)N3C(C)(C)C=C2C)C(C#N)=C(N)Oc2cc(C)oc(=O)c21 (configuration not stated)	Pf growth 48h 5.9µM
O=c1c2ccccc2c(-c2ccccc2)nn1-c1cc(Cl)ccc1[N+](=O)[O-]	Pf growth 48h 8.3µM, Pf growth 96h inconclusive
CCC(Cc1ccccc1)NC(=O)c1ccc2nc(N3CCOCC3)sc2c1 (configuration not stated)	none
COc1ccc(/C=C2/C(=O)N(CC3CCCO3)C(=S)N2C)c(OC)c1 (configuration not stated)	none
Cn1nc(-c2ccccn2)nc2c(=O)n(C)c(=O)nc1-2	Pf growth 48h 2.9µM, Pf growth 96h 2.9µM
COc1ccc(S(=O)(=O)Nc2ccccc2N2CCOCC2)cc1[N+](=O)[O-]	Pf growth 48h 13µM
CCOC(=O)c1[nH]c(Cc2[nH]c(C(=O)OCC)c(C)c2CCC(=O)OC)c(CCC(=O)OC)c1C	Pf growth 48h 1.7µM
CCCCC(CC)C(=O)Nc1cc(C(=O)NCc2ccc(C)cc2)ccc1N1CCC2(CC1)CC(c1ccccc1)=NO2 (configuration not stated)	Pf growth 48h 3.3µM, Pf growth 96h 2.1µM, NS1 inh inconclusive
CC[C@H](C)C(=O)O[C@H]1CCC=C2C=C[C@H](C)[C@H](CC[C@@H]3C[C@H](O)CC(=O)O3)C21 (some centres not stated)	none (no result: Pf growth 48h, Pf growth 96h, SARS PLP yeast)
O=C(NCc1ccccn1)Nc1ccccc1F	none
O=C(CSc1ccc(F)cc1)N1CCC(c2nc3ccccc3s2)CC1	Pf growth 48h inconclusive
Cc1ccc(OCC(=O)Nc2cccc(S(=O)(=O)N3CCCCCC3)c2)cc1C	Pf growth 48h inconclusive, Pf growth 96h inconclusive (no result: NS1 inh)
O=C(NC1(C(F)(F)F)Oc2ccc(Cl)cc2O1)N1CCC2(CC1)OCCO2 (configuration not stated)	Pf growth 96h 1.9µM (no result: Pf growth 48h)
NCCO/C=C/[C@H](N)C(=O)O	none (no result: SARS PLP yeast, NS1 inh)
COc1ccc(NC(=O)CCS(=O)(=O)c2ccc3c(c2)CCN3C(C)=O)cc1	Pf growth 96h 11.7µM
Cc1ccc(-c2nn(-c3cc(Cl)ccc3[N+](=O)[O-])c(=O)c3ccccc23)cc1C	Pf growth 48h 5.2µM, Pf growth 96h inconclusive
Cc1cccc(CCNS(=O)(=O)c2ccc3c(c2)NC(=O)CS3)c1	Pf growth 96h inconclusive
C#CCOCCOCCOCCNc1nc(N2CCN(C(=O)CCCCCCCCCCNC(=O)[C@H]([C@@H](C)CC)n3cc(CCCCN=C(N)N)nn3)CC2)nc(N2CCN(C(=O)CCCCCCCCCCNC(=O)[C@H](CCCCN)n3cc(C)nn3)CC2)n1	Pf growth 48h 3.7µM, Pf growth 96h 4.65µM (no result: NS1 inh)
COc1ccc(CC(=O)Nc2nc(-c3cc(OC)ccc3OC)cs2)cc1	Pf growth 96h inconclusive
CCCOC(=O)Nc1c(C)cccc1C(C)C	none
CC(C)(O)C#Cc1ccc(C(=O)N2CCN(c3ccc(F)cc3)CC2)cc1	Pf growth 96h inconclusive (no result: NS1 inh)
CN1CC(=O)NC1=NC(=O)C12CC3CC(CC(C3)C1)C2	Pf growth 48h inconclusive, Pf growth 96h 12µM
COc1cc(-c2nnc(COC(=O)c3cc(C)nc4ccc(C)cc34)o2)cc(OC)c1OC	Pf growth 96h 15µM (no result: Pf growth 48h)
COc1ccc(NC(=O)CN(C)C(=O)c2ccc(S(=O)(=O)Nc3ccccc3C)cc2)cc1	Pf growth 48h inconclusive, Pf growth 96h inconclusive (no result: NS1 inh)
